# Assay results as given in PubChem BioAssay (EPA / NIEHS).
# Activity calls are given as the source filed them. How the source made its calls: active means hit-call score of the fitted dose curve at least 0.9, where 1 is the maximum; inactive means score below 0.9.
# Read-out: Epidermal growth factor receptor (EGFR), EGFR (gene 1956)
# Test: BSK_hDFCGF_EGFR: BioMAP Diversity Plus: hDFCGF Assay for Epidermal growth factor receptor (EGFR) Biomarker Activity (AID 2283057)
# Conditions: primary human foreskin fibroblasts; actives raise or lower the signal
# Outline: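 ELISA readout of EGFR on human dermal fibroblasts (primary foreskin cells), 24 h post-dosing; bidirectional curve fit vs DMSO baseline, gain or loss of signal scored.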
row,Structure (SMILES),outcome
1,Cn1cc[nH]c1=S,inactive
2,CC(C)CC(C)O (centres undefined),inactive
3,O=C1CN(N=Cc2ccc([N+](=O)[O-])o2)C(=O)N1,inactive
4,OCc1ccccc1,inactive
5,NC(=O)N(O)[C@@H]1COc2cc(OCc3ccccc3)ccc21,inactive
6,C=CCc1cc(S(=O)(=O)c2ccc(O)c(CC=C)c2)ccc1O,inactive
7,CC(C)C(=O)Nc1ccc([N+](=O)[O-])c(C(F)(F)F)c1,inactive
8,CCn1nc(C)c2c1C(=O)NCC(c1ccc(O)cc1)=N2,inactive
9,COc1cc2c(c(OC)c1OC)-c1ccc(OC)c(=O)cc1[C@@H](NC(C)=O)CC2,inactive
10,CNC(C)=O,inactive
11,CCOC(N)=O,inactive
12,FC(F)=C(F)C(F)(F)C(F)(F)C(F)(F)C(F)(F)C(F)(F)C(F)(F)F,inactive
13,c1ccc2cc3ccccc3cc2c1,inactive
14,CCCCOC(=O)c1ccccc1,inactive
15,O=C(Cl)C(F)(F)C(F)(F)C(F)(F)C(=O)Cl,inactive
16,Cn1c(=O)c2[nH]cnc2n(C)c1=O,inactive
17,CCCOc1ccc(S(=O)(=O)N2CCN(CC)CC2)cc1-c1nc2c(CC)n(Cc3ccccn3)nc2c(=O)[nH]1,inactive
18,CC(C)CCCCCCOC(=O)C1CCCCC1C(=O)OCCCCCCC(C)C (centres undefined),inactive
19,COS(C)(=O)=O,inactive
20,O=C(O)[C@H](O)[C@@H](O)C(=O)O,inactive
21,Cc1nccn1-c1ccc(Sc2cccc(C3(C(N)=O)CCOCC3)c2)cc1,inactive
22,CCCc1ccccc1,inactive
23,C[C@@H](Oc1ccc(CNC(=O)c2cccnc2Oc2ccc3c(c2)OCO3)c(F)c1)C(=O)O,inactive
24,Cc1ncc([C@@H](CCCCCCc2ccc3c(n2)NCCC3)CC(=O)O)cn1,inactive
25,NNC(=O)c1ccncc1,inactive
26,OC(CCl)CCl,inactive
27,OCCC(F)(F)C(F)(F)C(F)(F)C(F)(F)F,inactive

# Read-out: Interleukin-8 (IL8), CXCL8 (gene 3576)
# Test: BSK_hDFCGF_IL8: BioMAP Diversity Plus: hDFCGF Assay for Interleukin-8 (IL8) Biomarker Activity (AID 2283058)
# Conditions: primary human foreskin fibroblasts; actives raise or lower the signal
# Outline: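 hDFCGF human dermal fibroblasts; 24 h chemical exposure; IL-8 by ELISA; bidirectional curve fit vs DMSO baseline; gain or loss of signal scored.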
Structure (SMILES),outcome,AC50
Cn1cc[nH]c1=S,inactive,–
CC(C)CC(C)O (centres undefined),inactive,–
O=C1CN(N=Cc2ccc([N+](=O)[O-])o2)C(=O)N1,inactive,–
OCc1ccccc1,inactive,–
NC(=O)N(O)[C@@H]1COc2cc(OCc3ccccc3)ccc21,inactive,–
C=CCc1cc(S(=O)(=O)c2ccc(O)c(CC=C)c2)ccc1O,–,34.4 µM (active)
CC(C)C(=O)Nc1ccc([N+](=O)[O-])c(C(F)(F)F)c1,inactive,–
CCn1nc(C)c2c1C(=O)NCC(c1ccc(O)cc1)=N2,inactive,–
COc1cc2c(c(OC)c1OC)-c1ccc(OC)c(=O)cc1[C@@H](NC(C)=O)CC2,inactive,–
CNC(C)=O,inactive,–
CCOC(N)=O,inactive,–
FC(F)=C(F)C(F)(F)C(F)(F)C(F)(F)C(F)(F)C(F)(F)C(F)(F)F,inactive,–
c1ccc2cc3ccccc3cc2c1,inactive,–
CCCCOC(=O)c1ccccc1,inactive,–
O=C(Cl)C(F)(F)C(F)(F)C(F)(F)C(=O)Cl,inactive,–
Cn1c(=O)c2[nH]cnc2n(C)c1=O,inactive,–
CCCOc1ccc(S(=O)(=O)N2CCN(CC)CC2)cc1-c1nc2c(CC)n(Cc3ccccn3)nc2c(=O)[nH]1,inactive,–
CC(C)CCCCCCOC(=O)C1CCCCC1C(=O)OCCCCCCC(C)C (centres undefined),inactive,–
COS(C)(=O)=O,inactive,–
O=C(O)[C@H](O)[C@@H](O)C(=O)O,inactive,–
Cc1nccn1-c1ccc(Sc2cccc(C3(C(N)=O)CCOCC3)c2)cc1,inactive,–
CCCc1ccccc1,inactive,–
C[C@@H](Oc1ccc(CNC(=O)c2cccnc2Oc2ccc3c(c2)OCO3)c(F)c1)C(=O)O,inactive,–
Cc1ncc([C@@H](CCCCCCc2ccc3c(n2)NCCC3)CC(=O)O)cn1,inactive,–
NNC(=O)c1ccncc1,inactive,–
OC(CCl)CCl,inactive,–
OCCC(F)(F)C(F)(F)C(F)(F)C(F)(F)F,inactive,–
